SMILES strings stand for the structures. Screen size: about 39,000 compounds; about 3,300 (8.5%) were called active. The sample as a whole holds a higher share of actives than the screen did.

For this assay, the system named is HepG2. Nature of the assay: cytotoxicity call (relative viability < 0.9). Conditions: 10 µM.
As to `C[C@H]1CN([C@@H](C)CO)C(=O)c2cccc(NC(=O)C3CC3)c2O[C@@H]1CN(C)Cc1ccc(Oc2ccccc2)cc1`, the cytotoxicity call was “inactive”.
The same measure for `CN(C)CC(=O)N1CC2(C1)[C@@H](c1ccccc1)[C@H](CO)N2S(C)(=O)=O`: “inactive”.
The entry for `C[C@@H]1CN([C@H](C)CO)C(=O)c2cc(NC(=O)Nc3ccc(C(F)(F)F)cc3)ccc2O[C@H]1CN(C)Cc1ccc(C(F)(F)F)cc1` is “active”; for `COCCOC(=O)N1C(=O)[C@@]2(c3cc(C#CCC(C(=O)OC)C(=O)OC)ccc31)[C@H](C(=O)Nc1nc3ccccc3s1)[C@H]1C(=O)O[C@H](c3ccccc3)[C@H](c3ccccc3)N1[C@@H]2c1ccccc1OCCO` it is “inactive”; for `COc1ccc(S(=O)(=O)Nc2ccc3c(c2)C(=O)N([C@@H](C)CO)C[C@H](C)[C@@H](CN(C)Cc2ccc(C(F)(F)F)cc2)OCCCC[C@H](C)O3)cc1` it is “inactive”.
The same measure for `C[C@H]1CN([C@@H](C)CO)C(=O)c2cccc(NC(=O)Nc3cccc4ccccc34)c2O[C@@H]1CN(C)C(=O)Nc1ccc(C(F)(F)F)cc1`: “active”; for `C[C@@H]1CCCCO[C@H](CN(C)C(=O)Cc2ccccc2)[C@@H](C)CN([C@H](C)CO)C(=O)c2cc(NS(=O)(=O)c3ccc(Cl)cc3)ccc2O1`: “inactive”; for `C[C@@H]1CN([C@H](C)CO)C(=O)c2cc(NC(=O)NC3CCCCC3)ccc2O[C@H]1CN(C)C(=O)Nc1cccc2ccccc12`: “inactive”.
As to `COc1ccc(CN(C)C[C@H]2OCCCC[C@@H](C)Oc3ccc(NC(=O)Nc4ccc(C(F)(F)F)cc4)cc3C(=O)N([C@H](C)CO)C[C@H]2C)cc1`, the cytotoxicity call was “active”.
The entry for `NS(=O)(=O)c1ccc(C(=O)O)cc1` [listing 1 of 2 here] is “inactive”; for `NS(=O)(=O)c1ccc(C(=O)O)cc1` [listing 2 of 2 here] it is “inactive”; for `C[C@H](CO)N1C[C@H](C)[C@@H](CN(C)Cc2ccccc2)OCCCC[C@H](C)Oc2ccc(NS(=O)(=O)c3cccs3)cc2C1=O` it is “inactive”.
The same measure for `Cc1ccc(S(=O)(=O)N(C)C[C@@H]2Oc3ccc(NC(=O)Nc4ccc(C(F)(F)F)cc4)cc3CC(=O)N([C@@H](C)CO)C[C@@H]2C)cc1`: “active”.
The entry for `COc1ccc(S(=O)(=O)N[C@@H]2C=C[C@H](CC(=O)N3CCN(c4ccccc4)CC3)O[C@H]2CO)cc1` is “inactive”; for `C[C@H]1CN([C@@H](C)CO)C(=O)c2cccc(NS(=O)(=O)c3ccc(Cl)cc3)c2O[C@H]1CN(C)C(=O)Nc1ccc(C(F)(F)F)cc1` it is “inactive”.
Regarding `CC(C)COCC(CN(Cc1ccccc1)c1ccccc1)N1CCCC1.Cl` (stereo unspecified), the cytotoxicity call is “active”.
The same measure for `Cc1ccc(S(=O)(=O)N(C)C[C@H]2OCCCC[C@@H](C)Oc3ccc(NC(=O)C4CCCCC4)cc3C(=O)N([C@H](C)CO)C[C@H]2C)cc1`: “inactive”; for `O=C(C1=C[C@H](c2ccc(Br)cc2)C[C@H](OCc2ccc(CO)cc2)O1)N1CCN(Cc2ccccc2)CC1`: “inactive”.
As to `C[C@H]1CCCCO[C@H](CN(C)CC2CC2)[C@@H](C)CN([C@@H](C)CO)C(=O)c2cc(NC(=O)CCC(F)(F)F)ccc2O1`, the cytotoxicity call was “inactive”.
`C[C@@H]1CN([C@@H](C)CO)C(=O)Cc2cc(NC(=O)Nc3ccccc3)ccc2O[C@H]1CN(C)Cc1ccc(C(F)(F)F)cc1`: the cytotoxicity call was “active”.
The entry for `COc1cc(-c2coc3cc(OC4OC(CO)C(O)C(O)C4O)c(OC)c(O)c3c2=O)cc(O)c1OC` (stereo unspecified) is “active”.
The entry for `Cc1ccc2nc(SCc3c(C)c(C)cc(C)c3C)[nH]c2c1` is “inactive”; for `C[C@@H]1CN([C@@H](C)CO)C(=O)c2cc(NC(=O)Cc3ccccc3)ccc2O[C@@H](C)CCCCO[C@@H]1CN(C)S(=O)(=O)c1ccc(F)cc1` it is “inactive”.
With `CCS(=O)(=O)N1C[C@]2(CN(C2)S(=O)(=O)c2cn(cn2)C)c2c(n(c3cc(ccc23)OC)C)[C@@H]1CO`, the cytotoxicity call is “inactive”.
The entry for `C[C@H](O)C#Cc1ccc2c(c1)O[C@@H](CN(C)C)[C@@H](C)CN([C@@H](C)CO)S2(=O)=O` is “inactive”; for `C[C@@H]1CN([C@H](C)CO)S(=O)(=O)c2ccc(-c3cncnc3)cc2O[C@H]1CN(C)C(=O)NC1CCCC1` it is “inactive”; for `C/C=C/c1ccc(OC)cc1` it is “inactive”.
The same measure for `C[C@H]1CCCCO[C@H](CN(C)Cc2ccncc2)[C@@H](C)CN([C@@H](C)CO)C(=O)c2cc(NC(=O)NC3CCCCC3)ccc2O1`: “inactive”.
Regarding `NNC(=O)c1cccc(C(F)(F)F)n1`, the cytotoxicity call is “inactive”.
For the compound `C[C@@H]1CN([C@@H](C)CO)C(=O)c2cc(NS(C)(=O)=O)ccc2O[C@@H](C)CCCCO[C@@H]1CN(C)S(=O)(=O)c1cn(C)cn1`, the cytotoxicity call was “inactive”.
The entry for `C[C@H](CO)N1C[C@H](C)[C@H](CN(C)S(=O)(=O)c2ccc(F)cc2)Oc2ccc(NC(=O)c3ccncc3)cc2C1=O` is “inactive”; for `C[C@@H]1CCCCO[C@H](CN(C)S(=O)(=O)c2cccs2)[C@H](C)CN([C@H](C)CO)C(=O)c2cc(NC(=O)Nc3ccc(F)cc3)ccc2O1` it is “active”; for `Cc1ccc(S(=O)(=O)N(C)C[C@@H]2Oc3ncc(C#Cc4cccc(F)c4)cc3C(=O)N([C@H](C)CO)C[C@@H]2C)cc1` it is “active”.
The entry for `C[C@@H]1CN([C@H](C)CO)C(=O)Cc2cc(NS(=O)(=O)c3ccc(Cl)cc3)ccc2O[C@@H]1CN(C)Cc1ccc(-c2ccccc2)cc1` is “active”; for `C[C@@H]1CN([C@H](C)CO)C(=O)c2cc(C#CCN(C)C)cnc2O[C@@H]1CN(C)C(=O)Nc1cccc(F)c1` it is “inactive”.
The same measure for `C[C@H]1CN([C@@H](C)CO)C(=O)Cc2cc(NC(=O)Nc3ccc(C(F)(F)F)cc3)ccc2O[C@H]1CN(C)C(=O)NC1CCCCC1`: “inactive”.
For the compound `CCCCCOc1ccc(-c2ccc(-c3ccc(C(=O)N[C@H]4C[C@@H](O)[C@@H](O)NC(=O)[C@@H]5[C@@H](O)[C@@H](C)CN5C(=O)[C@H]([C@@H](C)O)NC(=O)[C@H]([C@H](O)[C@@H](O)c5ccc(O)cc5)NC(=O)[C@@H]5C[C@@H](O)CN5C(=O)[C@H]([C@@H](C)O)NC4=O)cc3)cc2)cc1`, the cytotoxicity call is “active”.
The entry for `C[C@H]1CN([C@@H](C)CO)C(=O)c2c(c3ccccc3n2C)-c2ccccc2CO[C@@H]1CN(C)Cc1ccc(-c2ccccc2)cc1` is “inactive”; for `C[C@@H]1CN([C@@H](C)CO)C(=O)c2cc(NC(=O)CCC(F)(F)F)ccc2O[C@@H](C)CCCCO[C@@H]1CN(C)Cc1ccc(C(F)(F)F)cc1` it is “inactive”; for `CC(C)NC(=O)Nc1ccc2c(c1)CC(=O)N([C@H](C)CO)C[C@H](C)[C@@H](CN(C)Cc1ccc(-c3ccccc3)cc1)O2` it is “inactive”.
The entry for `C[C@@H]1CN([C@@H](C)CO)C(=O)Cc2cc(NC(=O)Cn3cnnn3)ccc2O[C@H]1CN(C)C(=O)Nc1ccccc1` is “inactive”.
For `Cn1c(=O)[nH]c(=O)c2[nH]cnc21`, the cytotoxicity call was “inactive”.
The entry for `CS(=O)(=O)O.OC(CCN1CCCCC1)(c1ccccc1)c1ccccc1` is “inactive”; for `O=C(c1ccccc1)N1Cc2ccccc2[C@H]2OC(c3ccc(OCCCO)cc3)=N[C@@]2(Cc2ccccc2)C1=O` it is “inactive”.
The entry for `COc1ccc(-c2c(C)oc3ccc(Cl)cc23)cc1` is “active”; for `C[C@@H]1CCCCO[C@H](CN(C)Cc2ccc3c(c2)OCO3)[C@H](C)CN([C@@H](C)CO)C(=O)c2cc(NC(=O)Cc3ccccc3)ccc2O1` it is “inactive”.

The values above are taken from the antibiotic and cytotoxicity screens of Wong et al. (2023).
